# Hits are enriched below; roughly 7.9% of the tested compounds scored in any of these assays.
# MITF inh: inhibitors of MITF, primary screen, MITF inhibitor project, cell-based, luminescence. hit rate 0.28% among 37,000. TRPM1 promoter luciferase, 24 h. inhibition, % (concentration not given with the values); in the data active = inhibition above about 85%; inconclusive = no clear call, values can overlap the other calls; inactive = below about 68%;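 also: human melanocyte line stably carrying TRPM1 promoter luciferase reporter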
# Shh pathway inh: Hedgehog pathway signaling inhibitors, primary screen, luminescence, Shh-LIGHT2 cells, Gli-luciferase. Shh-LIGHT2 Gli-luciferase reporter, 30 h. inhibition, % (test concentration not listed). hit rate 2.1% among 22,000;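 active = mean inhibition across valid replicates above about 65%, limit read from the data; inconclusive = mean under the limit, yet half or more replicates past it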;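 also: pathway switched on by Shh-conditioned medium diluted 1 in 25 in low serum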
# NOMO-1 viab: NOMO-1 AML cell viability reduction, primary screen, STK33 inhibitor project, CellTiter-Glo luminescence; NOMO-1 AML viability, 72 h; inhibition, % (no concentration beside the values); hit rate 7.5% among 37,000; AID 2330, 2010; in the data active = inhibition above about 80%; inconclusive = no clear call, values can overlap the other calls
# Hits are given with their value; – = inactive; ? = inconclusive; · = no result shown.
SMILES,MITF inh,Shh pathway inh,NOMO-1 viab
COc1ccc(-c2nnc(SCC(=O)Nc3cc(Cl)c(Cl)cc3Cl)n2C)cc1,–,·,–
C[C@@H]1CN([C@H](C)CO)C(=O)c2cccc(NS(=O)(=O)c3ccccc3)c2O[C@@H]1CN(C)Cc1ccc(-c2ccccc2)cc1,–,–,–
C[C@]12CCC3c4ccc(O)cc4CCC3C1CC[C@@H]2O (stereo not given in full),–,73.7,–
C[C@@H]1CN([C@@H](C)CO)C(=O)Cc2cc(NC(=O)NC3CCCCC3)ccc2O[C@@H]1CN(C)C(=O)Nc1ccc(C(F)(F)F)cc1,–,–,–
C[C@H]1CN([C@@H](C)CO)C(=O)Cc2cc(NS(C)(=O)=O)ccc2O[C@H]1CN(C)Cc1ccc(C(=O)Nc2ccccc2N)cc1,–,·,83.8
COc1ccc(-n2c(CCn3c4ccccc4c4ccccc43)n[nH]c2=S)cc1,–,·,–
C[C@H]1CN([C@@H](C)CO)C(=O)c2cc(NC(=O)Nc3ccc4c(c3)OCO4)ccc2O[C@@H]1CN(C)Cc1ccc(-c2ccccc2)cc1,–,–,112
C[C@H]1CN([C@@H](C)CO)C(=O)Cc2cc(NC(=O)NC3CCCCC3)ccc2O[C@H]1CN(C)S(C)(=O)=O,–,–,–
COC(=O)Cc1c(C)c2cc(Cl)c(OC(C)C(C)=O)cc2oc1=O (stereo not given),–,·,–
Cc1ccc(C)c(NC(=O)C(C)n2nc(C)c([N+](=O)[O-])c2C)c1 (stereo not given),–,·,–
C[C@H](CO)N1C[C@H](C)[C@@H](CN(C)CC2CCCCC2)Oc2c(NC(=O)C3CCCCC3)cccc2C1=O,–,–,95.8
C[C@H]1CN([C@@H](C)CO)C(=O)Cc2cc(NC(=O)Nc3cccc4ccccc34)ccc2O[C@H]1CN(C)Cc1ccc(C(=O)Nc2ccccc2N)cc1,–,·,105.2
C[C@H](CO)N1C[C@H](C)[C@H](CN(C)Cc2ccc(C(F)(F)F)cc2)Oc2ccc(NC(=O)Nc3ccc(C(F)(F)F)cc3)cc2CC1=O,–,–,128.7
Cc1ccc(S(=O)(=O)N(C)CC(=O)Nc2ccc3ccccc3c2)cc1,–,·,–
COc1cc(-c2nc3ccccc3s2)cc(Br)c1OCC(N)=O,–,·,–
C[C@@H]1CN([C@H](C)CO)C(=O)c2cccc(NC(=O)C3CCCCC3)c2O[C@H]1CN(C)Cc1ccc(Oc2ccccc2)cc1,–,–,–
C[C@@H]1CN([C@@H](C)CO)C(=O)Cc2cc(N(C)C)ccc2O[C@@H]1CN(C)Cc1ccc(Oc2ccccc2)cc1,–,–,106.3
CCCc1cc(=O)[nH]c(Nc2nc(C)c3ccc(OC)cc3n2)n1,–,·,–
CCOC(=O)c1c(O)c(O)c(C(=O)OCC)n1-c1ccc(OC)cc1,–,–,–
Cc1cc(C)cc(NC(=O)c2ccc(CSc3nnc(-c4cccc([N+](=O)[O-])c4)n3C)cc2)c1,–,·,–
O=[n+]1c(CO)c(CO)n([O-])c2ccccc21,–,–,–
C[C@@H]1CCCCO[C@@H](CN(C)Cc2ccncc2)[C@@H](C)CN([C@H](C)CO)C(=O)c2cc(NC(=O)Nc3ccc(C(F)(F)F)cc3)ccc2O1,–,–,–
C[C@H]1CN([C@@H](C)CO)C(=O)c2cccc(NC(=O)Nc3ccc(C(F)(F)F)cc3)c2O[C@H]1CN(C)Cc1ccc(-c2ccccc2)cc1,–,–,–
C[C@@H]1CCCCO[C@H](CN(C)S(=O)(=O)c2cccs2)[C@@H](C)CN([C@H](C)CO)C(=O)c2cc(NC(=O)Nc3ccc(C(F)(F)F)cc3)ccc2O1,–,–,90
C=CCN1C(C(=O)c2ccccc2)=C(OC(=O)c2ccccc2)c2ccccc2S1(=O)=O,–,–,107.9
SMILES,MITF inh,Shh pathway inh,NOMO-1 viab
Cc1cc(C(=O)Nc2cccc3c2O[C@H](CN(C)C(=O)NC2CCCCC2)[C@@H](C)CN([C@H](C)CO)C3=O)n(C)n1,–,–,–
COc1ccc(NC(=O)Nc2ccc3c(c2)CC(=O)N([C@@H](C)CO)C[C@H](C)[C@H](CN(C)S(=O)(=O)c2cccs2)O3)cc1,–,–,–
NC(=O)CSc1oc(-c2ccc(F)cc2)nc1S(=O)(=O)c1ccc(Cl)cc1,–,·,–
O=C1c2cccc(O)c2C(=O)c2c(O)cccc21,–,–,–
C[C@@H]1CN([C@H](C)CO)C(=O)c2cccc(NC(=O)Nc3ccc(F)cc3)c2O[C@H]1CN(C)Cc1ccc(C(=O)O)cc1,–,–,–
COc1ccccc1N(Cc1cc2ccc(C)cc2[nH]c1=O)S(=O)(=O)c1ccccc1,–,·,107.5
COc1cc2c(cc1OC)[C@@H]1C(=O)c3ccc4c(c3O[C@@H]1CO2)C=CC(C)(C)O4,99.5,–,–
COc1ccc(CN(C)C[C@@H]2Oc3c(NC(=O)C4CCCCC4)cccc3C(=O)N([C@@H](C)CO)C[C@H]2C)cc1,–,–,98
COc1nnc(-c2ccc(N3CCOCC3)c(NC(=O)COc3ccc(C)cc3)c2)c2ccccc12,–,·,–
COc1ccccc1N1CCN(CC(=O)Nc2ccc([N+](=O)[O-])cc2C(=O)Nc2ccccc2F)CC1,–,·,–
C[C@H](CO)N1C[C@H](C)[C@@H](CN(C)Cc2ccc(Cl)c(Cl)c2)Oc2ccc(NC(=O)Nc3ccc(C(F)(F)F)cc3)cc2C1=O,–,–,–
C[C@H](CO)N1C[C@H](C)[C@H](CN(C)C(=O)Nc2cccc3ccccc23)Oc2ccc(NC(=O)Nc3ccc4c(c3)OCO4)cc2C1=O,–,–,–
C[C@H]1CN([C@@H](C)CO)C(=O)c2cc(NC(=O)NC3CCCCC3)ccc2O[C@@H]1CN(C)Cc1ccc(-c2ccccc2)cc1,–,·,–
COc1ccc(NC(=O)Nc2ccc3c(c2)CC(=O)N([C@@H](C)CO)C[C@H](C)[C@H](CN(C)Cc2ccc(C(=O)Nc4ccccc4N)cc2)O3)cc1,–,·,126
COc1cccc2oc3c(c(=O)c12)C(C(=O)O)=CC(CO)=CO3,–,–,–
C[C@@H]1CN([C@H](C)CO)C(=O)c2cccc(NC(=O)C3CCCCC3)c2O[C@H]1CN(C)CC1CCCCC1,–,–,111.3
C[C@@H]1CN([C@@H](C)CO)C(=O)c2cccc(NC(=O)C3CCCCC3)c2O[C@@H]1CN(C)Cc1ccc(Oc2ccccc2)cc1,–,–,–
COC(=O)c1cc(-c2ccccc2)sc1NC(=O)c1cc(-c2cccnc2)nc2ccccc12,–,·,–
Cc1cc2ncn(CC(O)COc3ccc(C(C)C)cc3)c2cc1C (stereo not given),–,·,?
O=c1c(O)c(-c2ccc(O)cc2)oc2cc(OC3O[C@H](CO)[C@@H](O)[C@H](O)[C@H]3O)cc(O)c12 (stereo not given in full),–,–,–
COC(=O)CCC(=O)c1cc2cc(Br)ccc2o1,–,–,–
C[C@H]1CN([C@@H](C)CO)C(=O)Cc2cc(NS(=O)(=O)c3ccc(F)cc3)ccc2O[C@H]1CN(C)Cc1ccccc1,–,–,–
CCN(CC(=O)Nc1ccc(OC)c(Cl)c1)S(=O)(=O)c1ccc2ccccc2c1,–,·,–
C=C[C@H]1C(O[C@@H]2O[C@H](CO)[C@@H](O)[C@H](O)[C@H]2O)OC=C2C(=O)N3CCc4c([nH]c5ccccc45)[C@H]3C[C@H]21 (stereo not given in full),–,–,–
O=C(CSc1ccccn1)Nc1ccc(Oc2ccccc2)cc1,–,·,–
